The values that follow come from PubChem BioAssay AID651813 (National Center for Advancing Translational Sciences (NCATS), 2012).

The whole screen tested about 2,100 compounds, of which about 1,100 (52%) were called active. Not shown: some 27% with an inconclusive outcome. The set was probably picked from earlier hits. The list shows a part of the results. Unmarked numbers belong to inactive results. Calls come from the whole dose curve; as a rule, active = well fitted inhibition curve with a large enough effect; inconclusive = small, poorly fitted or top-dose-only effect; inactive = no such curve, though single readings can be large or run the other way.
Potency is the fitted concentration of half-maximal effect.

DNA dC->dU-editing enzyme APOBEC-3G (Homo sapiens), sequence (Q9HC16 whole entry, looked up): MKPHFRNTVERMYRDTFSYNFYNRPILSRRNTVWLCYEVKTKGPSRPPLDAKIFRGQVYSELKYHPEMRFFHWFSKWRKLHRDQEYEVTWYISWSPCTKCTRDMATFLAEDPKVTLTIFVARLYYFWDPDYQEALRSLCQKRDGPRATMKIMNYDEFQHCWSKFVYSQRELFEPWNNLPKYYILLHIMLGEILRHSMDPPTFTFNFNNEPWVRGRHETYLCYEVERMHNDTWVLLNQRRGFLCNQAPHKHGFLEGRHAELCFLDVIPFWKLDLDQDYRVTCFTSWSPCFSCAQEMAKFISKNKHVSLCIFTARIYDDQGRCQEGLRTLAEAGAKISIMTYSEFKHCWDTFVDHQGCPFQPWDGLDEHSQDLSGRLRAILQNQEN

This test has as its target DNA dC->dU-editing enzyme APOBEC-3G (Homo sapiens) (UniProt Q9HC16). Put plainly: qHTS for inhibitors of Vif-A3G interactions: Cherry picks counterscreen.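 For max response: max response given as percent of control signal.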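 Note: hits raise yellow fluorescence by blocking Vif-driven A3G-eYFP degradation; nearly all actives have a fitted effect of over 70% in size.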 The note with it: HeLa A3G-eYFP + Vif (tagged APOBEC3G with the HIV-1 protein that degrades it), eYFP fluorescence, 24 h. Put shortly: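 HeLa cells stably expressing A3G-eYFP and Vif were treated for 24 h at 37 deg C with compounds at several concentrations; yellow fluorescence (Ex 488 nm, Em 500-530 nm) read by Acumen Explorer, MG132 as positive control.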
(qHTS replaces the single test concentration by a dilution series.)
As to `CC(CC(=O)Nc1ccc2c(c1)c(=O)n(C)n2-c1ccccc1)c1ccccc1` (stereo not drawn), the Potency is 3.96 µM (active).

As for `Cc1cccc2cc3c(N)c(C(=O)N4CCCc5ccccc54)sc3nc12`, the Potency was 9.2 µM (active).

Consider `Cc1ccc2oc(/N=C(\N)NC(=O)C(C)(C)C)nc2c1`, for which the max response is -19%.

As for `CC(=O)Nc1ccc(NC(=O)C/C(C)=N/NC(N)=S)cc1`, the max response was 2.45%.

For the compound `CCc1cccc2cc3c(N)c(C(=O)Nc4ccc(S(=O)(=O)N5CCCC5)cc4)sc3nc12`, the Potency was 5.59 µM (active).

For `O=C1NC(c2ccc(Br)cc2)Nc2ccccc21` (stereo not drawn), the Potency is 17.7 µM (active).

With `COc1ccc(/C=N/NC(=O)c2cccnc2)cc1CSc1ccccn1`, the Potency is 5.59 µM (active).

As to `N#CCSc1ccccc1NC(=O)COc1ccc(-c2nnco2)cc1`, the Potency is 12.5 µM (active).

Take `COC(=O)c1c(-c2ccccc2Cl)noc1/C=C/N(C)C`: the max response was 16.3%.

Turning to `CCOc1ccccc1C1CC(=O)NC2=C1C(=O)CCC2` (stereo not drawn), the Potency is 12.5 µM (active).

Take `CCCCN1C(=O)C2Cc3c([nH]c4ccccc34)CN2C1=S` (stereo not drawn): the Potency was 15.8 µM (active).

As to `CN(/N=C/c1ccc(N(C)C)cc1)C1=NS(=O)(=O)c2ccccc21`, the Potency is 5.59 µM (active).

Turning to `CC(NC(=O)c1ccc(Nc2nc3ccccc3n3nnnc23)cc1)c1ccccc1` (stereo not drawn), the Potency was 20.6 µM (active).

For the compound `CC(=O)c1cc(NC(=O)c2ccc(Cl)cc2)c(=O)oc1/C=C/N(C)C`, the Potency is 7.04 µM (active).

As for `COc1ccc(NC(=O)c2cccc3ccccc23)cc1`, the Potency was 15.8 µM (active).

Turning to `N=c1n(CC(=O)c2ccc([N+](=O)[O-])cc2)c2ccccc2n1Cc1ccccc1`, the Potency was 20.6 µM (active).

`COCc1ccc(O)c2ncccc12`: the max response is 15.6%.

`O=C(Cn1ncc(Cl)c(Cl)c1=O)N1CCN(S(=O)(=O)c2ccc3ccccc3c2)CC1`: the Potency was 11.2 µM (active).

As to `Cn1cc(/C=C/c2ccc3ccccc3n2)c2ccccc21`, the Potency was 13 µM (active).

Take `CCC1=Nc2cc(C(=O)NCc3cccnc3)ccc2Sc2ccc(C)cc21`: the Potency is 12.5 µM (active).

`COc1ccc(NC(=S)Nc2ncccc2C)c(OC)c1`: the max response is -0.005%.

As to `Cc1ccc2c(c1)sc(-c1ccc(N(C)C)cc1)[n+]2C`, the Potency is 2.91 µM (active).

As for `CNC(=S)N/N=C(\C)c1ccc(Cl)s1`, the max response is 0.869%.

For the compound `C=CCOC(=O)C1=C(C)NC(C)=C(C(=O)OCC=C)C1c1cn(-c2ccccc2)nc1-c1ccco1`, the max response is -22.7%.

Take `CC(=O)Nc1ccc2c(c1)Cc1ccc(Cl)cc1-2`: the max response was -8.49%.

On to `O=c1[nH]c(-c2cccnc2)nc2sc(-c3ccccc3)cc12`, for which the Potency is 0.627 µM (active).

As to `O=c1oc2c3c4c(cc2c(C(F)(F)F)c1CCN1CCOCC1)CCCN4CCC3`, the Potency was 2.31 µM (active).

Take `COc1cc(/C=C2\COC/C(=C\c3cc(OC)c(OC)c(OC)c3)C2=O)cc(OC)c1OC`: the Potency was 3.14 µM (active).

Turning to `Cc1ccc(C=Nc2ccccc2C(N)=O)s1`, the Potency was 2.5 µM (active).

As for `COc1cccc(C2=CC(c3ccccc3)n3nnnc3N2)c1` (stereo not drawn), the Potency was 8.86 µM (active).

As to `O=C1/C(=C/c2ccc(N3CCCC3)cc2)NC(=S)N1C1CC1`, the Potency was 7.31 µM (active).

For `Cc1cccc(N2CCN(Cc3cn(C)nc3-c3ccccc3F)CC2)n1`, the Potency is 5.59 µM (active).

As to `COc1cccc(C(=O)c2sc3nc(-c4ccccc4)cc(C(F)(F)F)c3c2N)c1`, the Potency was 0.92 µM (active).

As to `CCOC(=O)c1c(CN(CC)CC)n(-c2ccccc2)c2ccc(O)cc12`, the max response was 2.24%.

For `CCN(CC)c1ccc(/C=N/N=C(N)N)c(O)c1`, the Potency was 5.59 µM (active).

For `O=C1/C(=C/c2ccc(O)cc2)SC(=S)N1Cc1cccnc1`, the max response was -0.458%.

As to `Cn1c(=O)c2cc(NC(=O)NCc3ccc(F)cc3)ccc2n1C/C=C/c1ccccc1`, the Potency is 5.59 µM (active).

In the case of `O=[N+]([O-])c1ccc(N/N=C\c2cccn2-c2ccccc2)nc1`, the Potency was 15.8 µM (active).

For the compound `OCCCn1c(C2CCCN2c2nc(-c3ccc(F)cc3)cs2)nc2cc(Cl)c(N3CCCCC3)cc21` (stereo not drawn), the Potency was 16.4 µM (active).

In the case of `CSc1cccc(NC(=O)c2cc3c(COC(C)=O)cnc(C)c3oc2=O)c1`, the max response is 2.84%.

With `COc1cc(Cl)c(C)cc1Nc1nc2ccccc2nc1NS(=O)(=O)c1ccccc1`, the Potency is 20.6 µM (active).

Regarding `COc1ccccc1NS(=O)(=O)c1cc([N+](=O)[O-])ccc1N/N=C/c1sc(N2CCOCC2)nc1-c1ccccc1`, the Potency is 0.58 µM (active).

Consider `CC1(C)Cc2ccccc2C2CC(O)C(=O)N21` (stereo not drawn), for which the Potency is 20.6 µM (active).

For the compound `CC(=O)Nc1ccc(-c2ccnc3c2CC(C(=O)NCc2ccccc2)O3)cc1` (stereo not drawn), the Potency was 0.444 µM (active).

Turning to `CC(C)n1cc(/C=C2\NC(=O)N(c3cccc(Cl)c3)C2=O)c2ccccc21`, the Potency is 14 µM (active).

As for `COc1cc2c(cc1OC)C1=CC(=O)C(=O)N1C(C)(C)C2`, the Potency was 14 µM (active).

For the compound `COc1ccc(CCNC(=O)CC2(CC3=NS(=O)(=O)c4ccccc4N3)CCCC2)cc1OC`, the max response is -1.6%.

`Cc1cccc(-n2c(N)c(-c3nc4ccccc4n3C)c3nc4ccccc4nc32)c1`: the max response was -1.87%.

With `c1ccc(-c2nccc(-c3ccc4c(c3)OCO4)n2)cc1`, the Potency is 4.98 µM (active).

As to `Cc1ccc(C(=O)c2cc([N+](=O)[O-])ccc2N2CCN(C)CC2)cc1`, the Potency is 7.04 µM (active).

In the case of `C=CCN1C=CC(=C/C=C(/C#N)C(=O)OCC)C=C1`, the Potency is 3.66 µM (active).

With `CCn1c(O)c(/C=N/NC(=O)c2ccncc2)c(=O)n(CC)c1=S`, the max response is -1.22%.

Regarding `O=C(c1ccc(CS(=O)c2ccccc2Cl)o1)N1CCN(c2ccccc2F)CC1` (stereo not drawn), the Potency is 2.91 µM (active).

As for `COC(=O)c1ccc(Cl)cc1NC(=O)N1CC=C(c2c[nH]c3ccccc23)CC1`, the Potency is 23.1 µM (active).

As for `O=C(OCC12CC3CC(CC(C3)C1)C2)c1ccc(NCc2cc(O)ccc2O)cc1`, the max response is 39.2%.

As for `CN(C)C=Nc1c(Br)cc(Br)c2nonc12`, the Potency is 4.61 µM (active).

Take `CCOC(=O)CCc1ccc(NC(=O)/C=C/c2ccc([N+](=O)[O-])o2)cc1`: the Potency is 11.6 µM (active).

In the case of `c1ccc2c(CCc3c[nH]c4ccccc34)ccnc2c1`, the Potency was 16.4 µM (active).

`COc1ccc(-c2cc(NC=O)c3ncc(-c4ccc(OC)c(OC)c4)n3c2)cc1OC`: the Potency was 5.59 µM (active).

For the compound `Cc1cccc2cc3c(N)c(C(=O)N4CCOCC4)sc3nc12`, the Potency is 8.2 µM (active).

Consider `Cc1ccc(NC(=O)/C=C/c2ccc([N+](=O)[O-])s2)c(C)c1`, for which the Potency was 10.3 µM (active).

As for `CCN(CC(=O)Nc1ccccc1-c1ccccc1)Cc1nc2ccccc2c(=O)[nH]1`, the Potency was 12.5 µM (active).

In the case of `CCCOc1ccc2cc(C(=O)NCc3ccccc3)c(=O)oc2c1`, the max response was -5.24%.

For `C=CCN=c1scc(-c2ccc(F)cc2)n1/N=C/c1ccccn1`, the max response was -11.2%.

With `COc1cccc(-c2ccc3c(N)c(C(=O)c4ccc(Cl)cc4)sc3n2)c1`, the Potency was 20.6 µM (active).

As to `CCN(CC)c1ccc(/C=C2\SC(N)=NC2=O)cc1`, the Potency is 7.9 µM (active).

As to `COc1cc2nc(/C=C/c3ccc(N(C)C)cc3)sc2cc1SC`, the Potency is 5.17 µM (active).

In the case of `CN(C)c1ccc(/C=C/c2ccncc2)cc1`, the Potency was 2.59 µM (active).

For `O=C(COc1ccccc1)NC(=S)Nc1cccc2c(O)cccc12`, the max response was -0.841%.

`Cc1sc2ncn(CC(=O)NCc3ccccc3)c(=O)c2c1C`: the max response is -26.2%.

As for `Cc1ccc(C)c(NC(=O)Cn2cc(S(=O)(=O)Cc3cccc(Cl)c3)c3ccccc32)c1`, the Potency is 18.4 µM (active).

On to `Cc1cccc2cc3c(N)c(C(=O)N4CCc5ccccc54)sc3nc12`, for which the Potency was 7.31 µM (active).

For `O=[N+]([O-])c1ccc(Oc2cccc3cccnc23)c([N+](=O)[O-])c1`, the Potency was 12.5 µM (active).

As to `COc1ccc(NC(=O)c2sc3nc(-c4ccc(OC)cc4)cc(C(F)(F)F)c3c2N)cc1`, the Potency was 1.3 µM (active).

Take `O=C1c2cccc3c(N4CCCCC4)ccc(c23)C(=O)N1c1cccc(O)c1`: the Potency was 2.59 µM (active).

For `CNc1cncc(-c2cc(C)c(O)c(C)c2)n1`, the Potency is 4.98 µM (active).

For the compound `Cc1ccc2c(c1C)NC(=O)CC(c1ccccc1O)=N2`, the max response is -6.13%.

For the compound `CC(C)N1CCc2c(sc(NC(=O)c3ccc(S(=O)(=O)N4CCOCC4)cc3)c2C#N)C1`, the Potency is 8.2 µM (active).

With `CCOc1ccccc1Oc1nc(C)nc2c1oc1ccccc12`, the Potency is 2.91 µM (active).

`O=C(COC(=O)c1ccc(NS(=O)(=O)c2cccs2)cc1)NCc1ccco1`: the Potency is 15.8 µM (active).

Turning to `COc1ccc(-c2nc3c4ccccc4ccn3c2Cc2ccsc2)cc1OC`, the max response is -1.53%.

Turning to `c1ccc2c(c1)nc(N1CCOCC1)c1nnnn12`, the max response was -18.6%.

As to `COc1cccc(NC(=O)c2oc3ccc(S(=O)(=O)N4CCC5(CC4)OCCO5)cc3c2C)c1`, the Potency was 23.1 µM (active).

For `CCN(CC)c1ccc2cc(-c3nc4sc5c(c4c(=O)[nH]3)CCC(C(C)(C)C)C5)c(=O)oc2c1` (stereo not drawn), the max response is 48%.

For the compound `CC(C)NC(=S)N/N=C1\CCCCc2ccccc21`, the max response was -0.219%.

As for `NC(=S)N/N=C/c1ccccc1OC(=O)/C=C/c1ccccc1`, the max response is 5.74%.

Regarding `O=C(N/N=C/c1c[nH]c2ccccc12)C1COc2ccccc2O1` (stereo not drawn), the Potency was 14 µM (active).

`Cc1ccc(NC(=O)c2ccc(NCc3ccco3)c([N+](=O)[O-])c2)cc1Cl`: the Potency was 14.6 µM (active).

For `COc1ccc(S(=O)(=O)Nc2cccc3ccccc23)cc1`, the Potency is 5.17 µM (active).

`Cc1ccc(S(=O)(=O)N2CCN(C(=O)CSC(=S)N3CCCC3)CC2)c(C)c1`: the max response was -17.2%.

Regarding `N#Cc1c(Nc2ccccc2)[n+]([O-])c2ccc(Cl)cc2[n+]1[O-]`, the max response was 26.1%.

As to `COc1ccc(-c2cnc3c(NC=O)cc(-c4ccccc4)cn23)cc1OC`, the Potency is 3.14 µM (active).

In the case of `COc1ccc(C2C(C#N)=C(N)Oc3c2ccc2cccnc32)cc1OC` (stereo not drawn), the Potency was 1.77 µM (active).
